These results are taken from PubChem BioAssay (NCI).

The panel holds about 83,000 compounds, 20% with a hit somewhere; the sample as a whole holds those more often.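 48-hour exposure, single concentration, 96-well plates; percent growth endpoint where 0 means no net growth. Active: below 10.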 Values without a mark were called inactive. The source made the active and inactive calls.

What all share (experiment): NCI-60 one-dose screen, 48 h (100 = growth as untreated, 0 = no growth, -100 = all killed)
Conditions in all cases: 10 µM unless noted

For experiment [1], the system named is DU-145 prostate.
Experiment [2] deals with K-562 leukemia.
The test system of experiment [3] is MALME-3M melanoma.
Experiment [4] relates to MDA-MB-231 breast.
The subject of experiment [5] is RXF 393 renal.
Experiment [6] concerns SF-268 CNS.
Experiment [7] has as its system SF-295 CNS.
Experiment [8] has as its system SF-539 CNS.
In experiment [9] the test system is UACC-257 melanoma.
The subject of experiment [10] is M14 melanoma.
The test system of experiment [11] is HCT-15 colon.
Experiment [12] concerns HT29 colon.
The test system of experiment [13] is SNB-75 CNS.
Experiment [14] concerns SNB-19 CNS.
For experiment [15], the system named is U251 CNS.
The subject of experiment [16] is SK-MEL-5 melanoma.
The subject of experiment [17] is UACC-62 melanoma.
For experiment [18], the system named is LOX IMVI melanoma.
Experiment [19] relates to PC-3 prostate.
In experiment [20] the test system is SK-MEL-28 melanoma.

`CCCCCCCCCCCCCCCCCC(=O)[O][Sn]([CH2]CCC)([CH2]CCC)[CH2]CCC`: the growth in [1] was -100% (active); in experiment [2] it was -42.8% (active); in [3], -85.9% (active); in experiment [4] it was -57.8% (active); in experiment [5], -98% (active); in [6], -92.8% (active). Moreover, the growth in experiment [7] was -85.3% (active); in [8], -81.6% (active); in experiment [9], -86.1% (active); in experiment [10], -91.1% (active); in [11], -82.6% (active); in experiment [12], -52.2% (active). For the same molecule, the growth is -96.8% (active) in experiment [13]; -70.9% (active) in experiment [14]; -89.3% (active) in experiment [15]; -99.9% (active) in experiment [16]; -60.6% (active) in experiment [17]; -92.7% (active) in [18].

`CC1OC(n2c3ccccc3c3c4c(c5c6ccccc6[nH]c5c32)C(=O)N(CCN2CCOCC2)C4=O)CC(O)C1O` (stereo unspecified): the growth in experiment [1] is 18.1%; in experiment [2], 18.4%; in experiment [3], 49.1%; in experiment [4] it was 74.5%; in [5], 33.4%; in experiment [6] it was 29.8%. Further, the growth in experiment [7] is 6.46% (active); in experiment [8], 8.58% (active); in experiment [9] it was 31.8%; in experiment [10], 6.29% (active); in [11], 26.5%; in experiment [12], 13.4%. Further, the growth is 5.86% (active) in experiment [13]; 21.5% in experiment [14]; 10.4% in [15]; 34% in experiment [19]; 21.1% in [17]; 2.7% (active) in experiment [18]. For the same molecule, the growth in experiment [20] was 67.6%.

For `C(=Nc1ccc(-c2ccc(N=Cc3ccccc3)cc2)cc1)c1ccccc1`, the growth in experiment [1] is 118%; in experiment [2], 95.4%; in experiment [3], 94.6%; in [4], 88.2%; in experiment [5], 113%; in experiment [6] it was 105%. The growth in experiment [7] is 99.2%; in experiment [8], 107%; in experiment [9], 109%; in [10], 104%; in [11], 106%; in experiment [12], 93.9%. In addition, the growth was 83.4% in [13]; 107% in experiment [14]; 98.3% in experiment [15]; 80.3% in [19]; 93.7% in experiment [17]; 105% in experiment [18]. The growth in experiment [20] was 99.9%.

Consider `CCOC(=O)Nc1ccc2nc(Sc3ccc(Cl)cc3)sc2c1`, for which the growth in [1] is 35.8%; in [2], 21%; in experiment [3] it was 42%; in [4], 43.4%; in experiment [5], 36.8%; in experiment [6], 54.4%. The growth in experiment [7] is 29.1%; in [8], 5.63% (active); in [9], 57.3%; in experiment [10], 30%; in [11], 25.5%; in experiment [12], 19.4%. Moreover, the growth in experiment [13] is -12% (active); in experiment [14] it was 48.3%; in [15], 36.1%; in [19] it was 34.3%; in experiment [17], 33.8%; in experiment [18] it was 47.9%. In addition, the growth in experiment [20] is 38.1%.

As to `COc1ccc(-c2nc(SCCC(C)C)nc(Nc3ccc(C(=O)O)cc3)c2C#N)cc1`, the growth in [1] was 93.2%; in experiment [2], 67.8%; in [3], -52% (active); in experiment [4] it was 98%; in experiment [5], 90.1%; in experiment [6], 89.4%. Besides, the growth in experiment [7] is 80.5%; in experiment [8], 91.3%; in [9], 95.2%; in experiment [10], 102%; in [11] it was 60.6%; in experiment [12], 84%. The growth in [13] was 92.2%; in [14], 88.8%; in experiment [15], 81.5%; in experiment [19], 58.4%; in experiment [17], 86.8%; in experiment [18], 82.6%. For the same molecule, the growth in experiment [20] was 89.7%.

On to `COc1cc(/C=C\c2cc(/C=C\c3ccc(O)c(OC)c3)n(C(=O)Nc3ccc(C(F)(F)F)cc3)n2)ccc1O`, for which the growth was 47.6% in experiment [1]; 9.45% (active) in experiment [2]; 52.3% in [3]; 54.8% in experiment [4]; 22.7% in experiment [5]; 37.1% in [6]. Moreover, the growth in [7] was 83.4%; in [8], 29%; in [9] it was 25%; in experiment [10], 29.5%; in experiment [11], 25.5%; in experiment [12] it was 3.5% (active). Besides, the growth was 71.8% in experiment [13]; 48.7% in experiment [14]; 9.71% (active) in experiment [15]; 35.4% in [16]; 31.1% in experiment [17]; 9.11% (active) in [18]. Further, the growth in experiment [20] was 58%.

Turning to `O=C(/C=C/c1ccccc1)c1c[nH]c2ccccc2c1=O`, the growth in experiment [1] is 7.22% (active); in experiment [2] it was 11.1%; in experiment [3] it was 43.6%; in experiment [4], -1.53% (active); in [5], 18.1%; in experiment [6] it was -14.1% (active). Also, the growth in experiment [7] was -51.7% (active); in experiment [8] it was -24.5% (active); in experiment [9] it was 58.9%; in experiment [10] it was -24% (active); in experiment [11], 4.67% (active); in experiment [12], 8.44% (active). Further, the growth is -15.6% (active) in [13]; 16.3% in experiment [14]; 11.6% in [15]; 26.7% in [19]; 29.2% in [17]; -32.6% (active) in [18]. Also, the growth in experiment [20] is 66.4%.

Regarding `COc1ccc(Oc2nc(Nc3ccc(N4CCOCC4)cc3)ncc2NC(=O)Nc2cccc(OC)c2)cc1`, the growth in experiment [1] was 47.5%; in experiment [2], 57%; in experiment [3], 69.7%; in experiment [4] it was 28.8%; in [5], 39.4%; in experiment [6], 74.4%. Moreover, the growth is 81.1% in experiment [7]; 28.3% in [8]; 91.5% in experiment [9]; 71.9% in experiment [10]; 84% in [11]; 54.2% in [12]. In addition, the growth in experiment [13] is 80.1%; in experiment [14] it was 72%; in experiment [15], 48.8%; in experiment [16], 22.5%; in [17], 46.8%; in experiment [18], 76.7%. For the same molecule, the growth in [20] was 61.4%.

Take `O=c1c2cc(Cl)ccc2oc2ccc(OCCCCCN3CCCCCC3)cc12`: the growth in experiment [1] was 91.9%; in experiment [2], 34.6%; in experiment [3], 114%; in [4], 84.4%; in [5] it was 84.4%; in experiment [6], 87.4%. In addition, the growth in experiment [7] is 97.5%; in experiment [8] it was 94.1%; in [9], 83.7%; in experiment [10], 45.2%; in [11] it was 30%; in [12], 5.64% (active). Moreover, the growth in experiment [13] was 92.3%; in experiment [14], 91.5%; in experiment [15], 69.2%; in [19], 83.2%; in [17], 85.4%; in [18], 73.2%. Further, in experiment [20], the growth was 107%.

As for `O=C(N/N=C/c1ccc([N+](=O)[O-])cc1)c1ccccc1Nc1ccnc(C(F)(F)F)c1`, the growth is 98.6% in experiment [1]; 78% in experiment [2]; 86% in experiment [3]; 70.4% in experiment [4]; 91.7% in experiment [5]; 86.2% in experiment [6]. Moreover, the growth was 83.8% in experiment [7]; 84.3% in experiment [8]; 79.4% in experiment [9]; 101% in [10]; 89.9% in [11]; 101% in [12]. The growth was 77.2% in experiment [13]; 82.4% in [14]; 88.7% in experiment [15]; 72.9% in experiment [19]; 57.6% in experiment [17]; 78.2% in [18]. For the same molecule, the growth in experiment [20] was 104%.

Take `O=c1oc2ccccc2cc1-c1cc(-c2ccc(-c3cc(-c4cc5ccccc5oc4=O)nc(-c4cc5ccccc5oc4=O)c3)cc2)cc(-c2cc3ccccc3oc2=O)n1`: the growth was 107% in experiment [1]; 94.8% in experiment [2]; 98.3% in experiment [3]; 94.4% in [4]; 118% in [5]; 104% in [6]. The growth in experiment [7] was 111%; in experiment [8] it was 93.2%; in [9], 103%; in experiment [10], 103%; in experiment [11], 103%; in experiment [12] it was 108%. Besides, the growth in experiment [13] was 97.5%; in experiment [14], 96.9%; in experiment [15], 99.6%; in experiment [16], 101%; in [17], 99.1%; in experiment [18] it was 102%. The growth in experiment [20] was 108%.

In the case of `CC1CCN(CCCCCOc2ccc3oc4ccc(Cl)cc4c(=O)c3c2)CC1`, the growth was 78.9% in [1]; 9.6% (active) in experiment [2]; 81.6% in experiment [3]; 48% in experiment [4]; 71% in experiment [5]; 77.5% in experiment [6]. The growth in [7] was 78.7%; in experiment [8], 74.6%; in experiment [9], 5.99% (active); in experiment [10] it was -54% (active); in experiment [11] it was -21.5% (active); in experiment [12], 1.54% (active). For the same molecule, the growth was 93.5% in [13]; 79.6% in experiment [14]; 49.5% in experiment [15]; 11.6% in [16]; -43.5% (active) in [17]; 7.78% (active) in experiment [18]. Also, in experiment [20], the growth was 64.7%.

As for `CC(C)OC1OC(OC(C)C)C(OC(C)C)OC1OC(C)C` (stereo unspecified), the growth in [1] is 112%; in [2], 92.5%; in experiment [3], 119%; in experiment [4], 91.8%; in experiment [5] it was 127%; in experiment [6], 96.5%. In addition, the growth is 109% in experiment [7]; 105% in experiment [8]; 92.2% in experiment [9]; 99.2% in [10]; 98.1% in [11]; 95.8% in [12]. Moreover, the growth was 99% in experiment [13]; 90.9% in [14]; 90.3% in [15]; 91.8% in experiment [19]; 85.9% in [17]; 102% in experiment [18]. Further, the growth in experiment [20] is 106%.
